Data reported in the supplement of paper PMC6555819.

How the values were obtained:
Experiment in all cases: PBM binding z-score (relative to random genomic background probes); higher = stronger binding; sequences stand for … in GC…GCGATTGACAGCGTAGAATGAAGG
[1] = system: RARb homodimer (NR concentration 270 nM)
How it was run: (§1)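 Ligand-free nuclear receptor dimers were bound for 1 h to custom Agilent 4×180K protein-binding microarrays. Detection used antibodies against each partner (one per run). Binding z-scores rest on regression-normalized fluorescence, with random background probes as the reference.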

[2] = system: RARg:RXRa (NR concentration 270 nM, RXRa partner concentration 90 nM)
How it was run: as §1

[3] = system: RARg homodimer (NR concentration 270 nM)
How it was run: as §1

[4] = system: RXRa DBDmut IVT, anti-RXR (DBD mutation: RXRa K156A/R161A, NR concentration 90 nM)
How it was run: as §1

[5] = system: RXRa homodimer (NR concentration 180 nM)
How it was run: as §1

[6] = system: THRa:RXRa (NR concentration 90 nM, RXRa partner concentration 90 nM)
How it was run: as §1

[7] = system: THRa homodimer (NR concentration 90 nM)
How it was run: as §1

[8] = system: VDR homodimer (NR concentration 270 nM)
How it was run: as §1

Sequence | PBM binding z-score [1] | PBM binding z-score [2] | PBM binding z-score [3] | PBM binding z-score [4] | PBM binding z-score [5] | PBM binding z-score [6] | PBM binding z-score [7] | PBM binding z-score [8]
GCTTCTAGATCAAGGTTAAGAAAGACTAAGCTAA | 0.106 | 0.25 | 0.347 | 0.0774 | 0.547 | 1.16 | -0.453 | -0.36
TGAAGGAGGTTATAAGATCAGGGAACGTTGCAAA | 0.457 | 1.11 | 0.942 | -0.654 | 1.56 | 0.689 | 0.0287 | 0.219
AGATGTAGGTTAGCTGGGGTCATTCAGACTAGGC | 3.53 | 3.96 | 2.72 | 1.78 | 5.24 | 5.05 | 3.03 | 4.8
TCTTATAGGTAATACAGGTGAAAGTCGGCATCTA | 0.728 | 0.769 | 0.709 | 1.75 | 1.18 | 1.09 | 0.611 | 0.529
TTACCAAGGTTAGCTGAGGTCGTTGATCCAACTC | 2.06 | 1.68 | 1.41 | 0.854 | 1.84 | 5.01 | 2.13 | 2.87
TCTGCTAGGTCAGTTGGTCAGCTCACGAGCTGCC | 2.45 | 2.61 | 3.31 | 0.58 | 1.15 | 1.38 | 0.196 | -0.78
AGAATGAGCTTACCAAAGATCAGGGAAACGCTTG | -0.958 | -0.0102 | -0.129 | -0.777 | 0.323 | -0.369 | -0.963 | -0.938
GCTTGTAGAACAAGGTTAAGAAAGACTAAGCTAA | -0.00172 | 0.534 | 0.188 | -0.0592 | 0.633 | 0.947 | -0.592 | -0.315
CCTTACGCGTCACGAGGTTATAGCACGACGAGCG | 0.644 | 0.881 | 0.604 | 0.705 | 1.38 | 1.51 | 0.967 | 0.734
TGAATGAGGTTATAGGATCAGGGAACGTTGCAAA | 0.349 | 1.53 | 0.884 | 0.852 | 2.42 | 2.12 | 0.489 | 0.329
GGAACGAGGGCATTCGAGATGATAGCATGGCGAT | 0.609 | 1.13 | 1.65 | 3.05 | 1.02 | 1.44 | -0.487 | 2.01
CGTCAAAGTTCAACTAAGGGAACGTAAAGCACGC | 3.93 | 5.85 | 6.56 | 4.65 | 5.21 | 4.49 | 0.0368 | 3.51
ACTAGTTGGTCAGCTGAGGTCACACGCAATTCGG | 4.17 | 4.1 | 4.4 | 1.4 | 4.02 | 5 | 5.12 | 3.63
AGAGACAGGTGATGAAGGTAACTCAGGCTATCAT | 0.746 | 0.284 | 0.541 | -0.709 | 0.56 | 1.25 | 0.485 | 0.0584
CCAAGTAGGTTATGGGGCATTCAGGCAACGGTGA | 0.93 | 0.634 | 0.608 | 0.0857 | 0.733 | 0.508 | -0.0137 | 0.318
GCTAGCAGGCCATTTGGGTCACTCTATGACGGGC | 1.56 | 0.776 | 0.994 | -0.157 | 0.463 | 1.4 | 0.526 | 0.578
CGTCCATGGTCAGAGAGGTCAGTGAATGCCGAGT | 4.09 | 3.16 | 4 | 0.839 | 2.97 | 2.58 | 0.835 | 2.63
TAGCCTAGGTCAGATCGGGCCAGTAAACGCTATA | 1.72 | 2.66 | 3.21 | -0.396 | 1.32 | 3.89 | -0.219 | -0.568
ACTATTAGTTGACTTAGGGCGACCGATACGACGC | 0.553 | 0.564 | 0.841 | 1.02 | 0.421 | 1.12 | 0.262 | 0.166
TGAATGAGGTTAAAGATCATGGAACGTGGCGTCG | 0.734 | 2.46 | 1.32 | 0.839 | 4.34 | 2.79 | 0.35 | 0.314
CGAACTAGGTCATTGAGAGGACAGTGAATAGTAA | 3.22 | 5.93 | 4.96 | 2.07 | 3.22 | 3.42 | 1.08 | 1.56
CCTGCTAGGTCATGGTCAGCTAGTCTACAGTATG | 3.22 | 4.05 | 4.82 | 1.84 | 2.76 | 3.03 | 1.25 | 0.287
AGAATGAGGGTATACGTAGATCAGGGAAGAAAGT | 0.451 | 0.26 | 0.277 | 0.799 | 0.262 | 0.252 | 0.0652 | 0.45
GCTGCTAGGTCAGGTTGGTCAGCCAACGGGTACG | 2.66 | 2.78 | 3.65 | 0.121 | 0.819 | 1.61 | 0.269 | 0.768
CGTCACAGTTCAAGGTAACGTAACAGAAAGCAGC | 1.63 | 2.45 | 2.53 | 2.69 | 2.14 | 2.24 | 1.24 | 1.53
TAGCATAGGTCAGATCGGGCCAGTATACGCTATA | 2.53 | 3.8 | 3.77 | -0.503 | 2.97 | 4.24 | -1.1 | -0.438
TTACCAAGGTGAGCTGAGGTCGGTGATCCAACTC | 1.46 | 0.608 | 0.586 | -0.659 | 0.505 | 4.31 | 1.25 | 0.0612
ATTATTAGTTGAGACGAGGGCAACCGATAGGTTG | 1.64 | 1.02 | 1.18 | 0.511 | 0.708 | 2.79 | 0.878 | 1.63
CCTGCTAGGTCAATGGTCAGGTAAAGCAGCTCGC | 2.93 | 3.45 | 4.27 | 1.52 | 2.28 | 2.65 | 1.34 | 0.248
